# Compounds with a hit are over-represented: about 2.2% of the library has one in this group of screens.
# cardiac RTF act: cardiac RTF calcium sensitization; P19429+P45379; IANBD-labeled TnC RTF fluorescence at EC20 calcium; 0% EC20 calcium, 100% full calcium; activation, % at 7.2 µM; 340,000 compounds, 0.24% hits;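 active = activation above the mean over all tested compounds plus 3 SD, cut at about 30% in these data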;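 note: rise in fluorescence read as greater calcium sensitivity of cardiac thin filaments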
# Myeloid diff MLP: promotes myeloid progenitor differentiation. calls only at 10 µM. ER-HoxA9 myeloid progenitors, lysozyme-GFP differentiation, flow cytometry. 360,000 compounds, 1% hits;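 active = normalized GFP-positive differentiation at or above the plate's own cutoff, the solvent-only control mean plus 3 SD; inconclusive = no clear call, values can overlap the other calls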;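 note: cells exposed to compound for four days before flow analysis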
# CRFBP-R2 agonist: agonists of human CRF-binding protein/CRF-R2 receptor complex; AID 588473; 350,000 compounds, 0.46% hits; HEK293 CRF-R2/CRF-BP, calcium dye fluorescence (FLIPR); percent of saturating CRF peptide response; activation, % at 13.2 µM;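 active = activation of at least 50%, plus an integration ratio under a set limit after plate pattern correction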;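 note: plate controls were neutral control wells without compound for no effect and CRF at EC100 for full effect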
# RTF Ca sens inh: cardiac RTF calcium desensitization. IANBD-labeled cardiac RTF, Ca2+ fluorescence. AID 493244. 340,000 compounds, 0.12% hits. P19429+P45379. inhibition, % at 7.15 µM;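 active = inhibition above the mean inhibition of all tested compounds plus 3 SD, cut at about 17% in these data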;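 note: assay run at fixed EC70 calcium of 1.6 mM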
# CRFR2-BP antag: CRF-BP/CRF-R2 complex antagonism; HEK293 CRF-R2/CRF-BP, CRF-induced calcium fluorescence; inhibition, % at 11.8 µM; 350,000 compounds, 0.59% hits; AID 588475;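 active = inhibition of the ligand-induced calcium signal above about 50% at the single tested concentration, limit read from the data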
# Starred values were filed as active, the others as inactive; i = inactive; u = inconclusive; x = not tested or not shown; + = active, no number.
SMILES,cardiac RTF act,Myeloid diff MLP,CRFBP-R2 agonist,RTF Ca sens inh,CRFR2-BP antag
O=C(/C=C/c1cn(CC(O)CN2CCCCCC2)c2ccccc12)c1cccs1 (stereo not drawn),19.1,+,64.9*,-25.1,-126.6
COc1cc(C(=O)NCc2ccccc2Cl)ccc1OCC(=O)N1CCOCC1,-7.4,i,0.6,-4.5,62.0*
Cc1ccc(CNC(=O)c2cccc3c2C(=O)c2ccc(N4CCOCC4)cc2S3(=O)=O)cc1,9.9,i,10.7,-12.9,18.5
CCOC(=O)Nc1sc(C)nc1-c1ccccc1,-1.9,i,0.3,-5.0,-13.2
CC1(C)CC(NCc2ccccc2)=CC(=S)N1,x,i,x,x,x
C=CCOC(=O)C(C#N)c1nc2ccccc2nc1N1CCN(c2ccccc2OCC)CC1 (stereo not drawn),-4.8,i,2.1,7.7,52.7*
Cc1cccc(NC(=O)C2CC2c2ccccc2)c1C (stereo not drawn),-0.1,i,70.0*,-2.5,-12.7
CC(C)Cn1c(SCC(=O)N2CCc3ccccc3C2)nc2cc(Cl)ccc2c1=O,-5.1,i,-1.2,11.4,118.0*
CC1CCC2=NN(C(=O)c3ccco3)C(O)(C(F)(F)F)C2C1 (stereo not drawn),1.8,i,-1.2,-2.9,67.3*
Brc1ccccc1-c1nnc(CSc2nncn2-c2ccccc2)o1,-1.5,i,-1.3,-8.8,39.9
O=[N+]([O-])c1ccc(Sc2ccccc2)nc1,2.7,i,-6.2,-4.3,53.5*
CCCCCCc1nc(C(N)=O)c2[nH]c(=O)n(-c3ccccc3F)c2n1,-3.4,x,-0.1,1.9,-12.6
COc1cc(OC)cc(-c2nnc(SCC(=O)N(C(C)C)C(C)C)o2)c1,3.4,i,-0.8,1.1,-9.8
CC1=CCC2C(=O)N(c3cccc(C(=O)Nc4ccccc4Cl)c3)C(=O)C2C1 (stereo not drawn),6.8,x,-0.8,-1.4,-0.8
NC(=O)c1sc2nc(-c3ccccc3)ccc2c1N,0.3,+,1.3,-2.8,1.0
COc1ccc([C@H]2CC(=O)C=C(c3ccc(Br)c4ccccc34)C2)cc1,0.8,i,1.1,1.0,-9.9
CCCCCc1cc(O)c2c(C)cc(=O)oc2c1,3.2,i,12.4,-3.2,16.1
CC(=O)OCC(=O)Nc1ccc([N+](=O)[O-])cc1Cl,1.5,i,-1.2,5.9,5.9
O=C(CN1c2cccc3cccc(c23)S1(=O)=O)NC1CCCCC1,3.0,i,-2.6,-3.5,69.9*
CCc1ccc2nc(SCC(=O)N3CC(=O)Nc4ccccc43)c(C#N)cc2c1,8.8,+,12.1,-2.4,0.9
Cc1sc2ncnc(Sc3ccccc3C(=O)Nc3ccc(C#N)cc3)c2c1C,12.6,i,-3.9,-14.2,60.9*
FC(F)(F)c1cnc(NNC(=S)Nc2ccccc2Cl)c(Cl)c1,-4.9,i,88.8*,4.6,18.7
CC(NC(=O)c1cc(S(=O)(=O)N2CCOCC2)ccc1N1CCCC1)c1ccc(Cl)c(Cl)c1 (stereo not drawn),-3.0,i,0.4,-6.4,-13.6
COc1ccc(OC)c(NC(=O)CCn2ccnc2)c1,3.6,x,1.5,-0.5,-4.0
COc1ccccc1NS(=O)(=O)c1cc([N+](=O)[O-])ccc1N/N=C/c1c(C)[nH]c2ccccc12,17.4,+,37.2,-27.2,-92.0
SMILES,cardiac RTF act,Myeloid diff MLP,CRFBP-R2 agonist,RTF Ca sens inh,CRFR2-BP antag
CCCS(=O)(=O)N1CCCC(C(=O)NCCCN(CC)c2cccc(C)c2)C1 (stereo not drawn),4.2,i,2.5,-3.7,93.6*
COC(=O)Nc1ccc(S(=O)(=O)NC2CCCCC2)cc1,-4.2,i,0.1,-4.6,1.6
Cc1ccc(S(=O)(=O)/N=C2/NC(=O)/C(=C\c3cc(Br)cc(Br)c3O)S2)cc1,63.3*,i,76.9*,-91.7,-76.6
Cc1ccc(-c2nc3cc(NC(=O)C(C)C)ccc3o2)cc1,-2.1,+,-1.6,0.8,-8.0
CCOc1ccc(C(=O)Nc2ccc(Cl)cn2)cc1Cl,1.8,i,0.3,5.7,56.0*
OCC[n+]1ccc(/C=C/c2c[nH]c3ccccc23)cc1,188.8*,u,118.9*,-275.1,-41.0
COc1cccc(C2CC(c3cccs3)=NN2C(=O)c2ccco2)c1O (stereo not drawn),-3.2,i,-1.1,-3.2,67.2*
Cc1ccc(S(=O)(=O)N(C)CCCC(=O)Nc2ccc(C)cc2C)cc1,-4.2,i,-0.9,-1.9,-20.4
O=C(Cc1ccc([N+](=O)[O-])cc1)Nc1cccc(C(=O)N2CCCCC2)c1,3.5,i,-0.2,6.4,4.5
O=C(COc1ccc(Cl)cc1Cl)Nc1ccc(Cl)cn1,-0.2,i,0.0,9.1,-29.5
C/C=C(\C)C(=O)NCCN1C2=NC[C@H](C)N2C[C@@H]1Cc1ccc(OC)cc1,-0.9,i,-1.1,2.4,4.3
CC(=O)OCCN(Cc1ccccc1)Cc1ccc2c(c1)OCO2,1.2,i,-1.3,-1.3,-2.4
COc1ccc2c(c1)/C(=C/c1cc(OC)c(OC)c(OC)c1)C(=O)N2,-5.3,x,-2.6,-0.8,106.1*
O=[N+]([O-])c1ccc(N2CCN(Cc3ccccc3)CC2)c2c1no[n+]2[O-],x,x,11.9,x,-26.5
CCN(CC)C(=O)c1cccc(-c2csc(C(C)(O)c3cccc(F)c3)n2)c1 (stereo not drawn),x,i,x,x,x
COc1ccc(C2=NS(=O)(=O)N(C)C(C(=O)N3CCCCC3)=C2)cc1OC,-3.2,i,0.1,0.1,13.7
CCCN1C(=O)/C(=C/c2ccc(N3CCOCC3)cc2)NC1=S,22.4,i,171.1*,-26.2,-247.4
Cc1nnc(NC(=O)c2sc3nc(-c4cccs4)cc(C(F)(F)F)c3c2N)s1,23.5,+,213.1*,-44.7,-242.7
CCc1nnc(NC(=S)Nc2ccccc2)s1,-2.2,u,-2.0,4.8,56.9*
COc1cccc(-c2nnc(SCC(=O)Nc3ccc(OC)c(OC)c3)n2N)c1,-1.5,+,-1.2,-6.7,-15.0
CS(=O)(=O)N1CCN(C(=O)COc2ccc3ccccc3c2)CC1,1.3,i,-0.3,4.2,64.0*
CN(CCc1ccccn1)Cc1ccc(Cl)c(Cl)c1,4.7,i,0.4,-0.9,0.2
O=S(=O)(Nc1ccc2c3c(cccc13)CC2)c1ccc(F)cc1,8.4,i,4.2,-10.2,-31.2
